The results in this text go back to PubChem BioAssay (NCATS).

Assay [1] can be described thus: Cell Viability - NIH 3T3 (AID 541).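 Further: cells exposed to compound for 40 hours; nearly all actives have a fitted effect of over 25% in size.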 Further: potency means the concentration at half of the fitted maximal effect.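 On activity change, negative = cytotoxicity: plate controls were DMSO alone for no effect and tamoxifen positive control for full effect.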 As to conditions: NIH 3T3 cell viability, qHTS; activity change, negative = cytotoxicity: at 92.2 µM (top of the series). Summed up: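 qHTS format; 40 hr compound exposure, 37 °C; CellTiter-Glo luminescence (cellular ATP) read-out after 20 min at RT. Decrease in ATP = cytotoxicity; AC50 from standard Hill fit.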
Assay [2] can be described thus: Cellular Toxicity (caspase-3) NIH 3T3 (AID 666).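 Further: caspase signal read after 16 h compound exposure; 0% = DMSO basal and 100% = 100 µM tamoxifen stimulation.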 The method, boiled down:
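NIH 3T3, 1000 cells/well, 5 hr settle then 16 hr compound at 37°C; Caspase-Glo 3/7, 20 min RT, luminescence. DMSO = basal, 100 uM tamoxifen = 100%. Hill-equation AC50, qHTS.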

Assay [3] can be described thus: Cell Viability - LYMP2-002 (AID 977). Further: potency means the concentration at half of the fitted maximal effect. Summed up:
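Human lymphoblastoid cells, 2500/well, complete medium; 5 h 37 C settle; compound 24 h 37 C; CellTiter-Glo, 30 min RT; luminescence. Decrease in ATP = cytotoxicity; AC50 via Hill equation.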

Assay [4] can be described thus: Cell Viability - LYMP2-006 (AID 978). Further: nearly all actives have a fitted effect of over 60% in size. Further: potency means the concentration at half of the fitted maximal effect. On activity change, negative = cytotoxicity: on the % scale 0 is the no-effect control and ±100 the full control effect. The method, boiled down:
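Potency values are Hill-fit AC50s for decreases in intracellular ATP (CellTiter-Glo luminescence). LYMP2-006 lymphoblastoid cells, 2500 per well, were exposed to compound in complete culture medium for 24 hr at 37 C.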

The nature of assay [5]: Cell Viability - LYMP2-010 (AID 981). Further: nearly all actives have a fitted effect of over 55% in size. Further: potency means the concentration at half of the fitted maximal effect. Summed up:
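qHTS cytotoxicity, 1536-well: 2500 cells/well, 5 hr settle, 24 hr compound at 37 C, CellTiter-Glo 30 min RT, luminescence read. Decrease in ATP = toxicity; AC50 via standard Hill equation. Positive control tetraoctylammonium bromide.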

A short description of assay [6]: Cell Viability - LYMP2-012 (AID 982).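 Further: cellular ATP by luciferase luminescence where a drop means cytotoxicity; cells exposed to compound for one day before reading; nearly all actives have a fitted effect of over 55% in size.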 Further: potency means the concentration at half of the fitted maximal effect.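 On activity change, negative = cytotoxicity: 0% = DMSO only and full loss = 92 µM tetraoctylammonium bromide.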
Assay [7] in a line: Cell Viability - LYMP2-016 (AID 984). Further: nearly all actives have a fitted effect of over 55% in size. Further: potency means the concentration at half of the fitted maximal effect. The method, boiled down: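 Cytotoxicity was scored by luminescent ATP content (CellTiter-Glo) after 24 h compound exposure at 37 C of a human lymphoblastoid line at 2500 cells/well. Concentration-response data were fitted to the Hill equation for AC50.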
The nature of assay [8]: Cell Viability - LYMP2-018 (AID 985). Further: nearly all actives have a fitted effect of over 50% in size. Further: potency means the concentration at half of the fitted maximal effect.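 On activity change, negative = cytotoxicity: plate controls were DMSO only for no effect and tetraoctylammonium bromide at 92 µM for full effect.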 Summed up: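 2500 cells/well; 5 hr 37 C; cmpd 24 hr 37 C, complete medium; CellTiter-Glo 30 min RT; luminescence. Tetraoctylammonium bromide positive control. AC50 via Hill fit.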
Assay [9] is described as follows: Cell Viability - LYMP2-020 (AID 986). Further: nearly all actives have a fitted effect of over 55% in size. Further: potency means the concentration at half of the fitted maximal effect. The method, boiled down:
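qHTS, 2500 cells/well; 5 hr then 24 hr compound exposure, 37 C; CellTiter-Glo luminescence after 30 min RT; ATP decrease taken as cytotoxicity; AC50 via Hill equation; tetraoctylammonium bromide positive control.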

A short description of assay [10]: Cell Viability - LYMP2-022 (AID 987). Further: nearly all actives have a fitted effect of over 55% in size. Further: potency means the concentration at half of the fitted maximal effect. The method, boiled down: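 Luminescent ATP read-out (CellTiter-Glo, 30 min, RT) after 24 hr, 37 C compound exposure of 2500 human lymphoblastoid cells/well in complete medium. Cytotoxicity taken as concentration-dependent ATP loss; AC50 from standard Hill equation.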
Assay [11] can be described thus: Cell Viability - LYMP2-024 (AID 988). Further: nearly all actives have a fitted effect of over 60% in size. Further: potency means the concentration at half of the fitted maximal effect.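 On activity change, negative = cytotoxicity: plate controls were DMSO only for no effect and 92 µM tetraoctylammonium bromide for full effect.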 Summed up: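 ATP-based luminescence (CellTiter-Glo, 30 min RT) after 24 h compound exposure at 37 C of 2500 lymphoblastoid cells/well; decrease in ATP taken as cytotoxicity. qHTS concentration-response fitted to standard Hill equation for AC50.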
The nature of assay [12]: Cell Viability - LYMP2-026 (AID 989). Further: nearly all actives have a fitted effect of over 50% in size. Further: potency means the concentration at half of the fitted maximal effect. Summed up:
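qHTS cytotoxicity: 2500 cells/well, 5 hr 37 C, compound 24 hr 37 C, CellTiter-Glo 30 min RT, luminescence. Tetraoctylammonium bromide positive control. AC50 via standard Hill fit.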

Assay [13] concerns the target Vitamin D3 receptor (Homo sapiens) (UniProt P11473). Put plainly: qHTS assay for small molecule antagonists of vitamin D receptor signaling (AID 588541; calls by dose curve;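 further: receptor activated by calcitriol during compound treatment; on the % scale 0 is the no-effect control and ±100 the full control effect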). Summed up: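 VDR-UAS-bla HEK293T cells in 2% charcoal-stripped FBS were stimulated with 1-alpha,25-dihydroxyvitamin D3 (3 nM final) plus compound for 16 h at 37 C. The beta-lactamase CCF4 readout was normalized to 50 nM agonist and DMSO, and Hill fits gave IC50.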
In general terms: In qHTS, concentration-response curves come from the screen itself.

Assay [14] shares this target. Put plainly: qHTS assay for small molecule agonists of vitamin D receptor signaling (AID 588543; calls by dose curve;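 further: 0% = DMSO basal and 100% = reference agonist control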). The method, boiled down: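 Agonist-mode beta-lactamase reporter: HEK293T VDR-UAS-bla cells in charcoal-stripped 2% FBS, compound series 16 h 37 C, CCF4 2 h RT. EC50 from Hill fit, scaled against DMSO and 50 nM calcitriol control.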
Assay [15] addresses Thyroid hormone receptor beta (Homo sapiens) (UniProt P10828). Put plainly: qHTS assay for small molecule agonists of thyroid hormone receptor beta signaling (AID 588545; calls by dose curve). Summed up:
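HEK 293 TR-UAS-bla; agonist mode; 18 hrs, 37 C; CCF4, ex 405/em 460 and 530 nm; norm. T3 10 nM = 100%, DMSO = 0%; Hill fit → EC50, efficacy.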

Assay [16] concerns the target Voltage-gated inwardly rectifying potassium channel KCNH2 (Homo sapiens) (UniProt Q12809). Put plainly: qHTS Assay for Small Molecule Inhibitors of the Human hERG Channel Activity (AID 588834).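 Further: top concentration of the series differs between compounds; on the % scale 0 is the no-effect control and ±100 the full control effect; lower thallium flux fluorescence means stronger hERG block; nearly all actives have a fitted effect of over 50% in size.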 Summed up:
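hERG block measured as reduced thallium-dye (FluxOR) fluorescence after stimulation buffer addition, read over 2 min. Cells were hERG-BacMam-transduced U2OS exposed to compound ~10 min […]; concentration-response fitted with Hill equation for AC50.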

The nature of assay [17]: qHTS assay for small molecule disruptors of the mitochondrial membrane potential - 5 hr assay (AID 651755; calls by dose curve; further: on the % scale 0 is the no-effect control and ±100 the full control effect; nearly all actives have a fitted effect of over 40% in size). Summed up: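 Read-out: ratiometric Mito-MPS fluorescence, green monomer (ex 490/em 535) vs red mitochondrial aggregate (ex 540/em 590). HepG2 cells treated 5 hr at 37C before 30 min dye loading.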
Assay [18] concerns the target Nuclear receptor ROR-gamma (Homo sapiens) (UniProt P51449). Put plainly: qHTS assay for small molecule antagonists of the retinoid-related orphan receptor gamma (ROR-gamma) signaling pathway (AID 651802).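 Further: CHO cells with doxycycline-induced ROR-gamma expression; luciferase reporter luminescence driven by ROR response element; on the % scale 0 is the no-effect control and ±100 the full control effect; nearly all actives have a fitted effect of over 60% in size.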 Summed up: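 Luciferase read-out: ONE-Glo luminescence after 30 min at room temperature, following 16hr doxycycline induction at 37C, 5% CO2 of CHO cells with TET-inducible ROR and RORE-LUC reporter; decreased luminescence = reduced reporter activity.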

The nature of assay [19]: qHTS assay for small molecule antagonists of the retinoid-related orphan receptor gamma (ROR-gamma) signaling pathway - cell viability counter screen (AID 720652; active means well fitted curve in the direction sought with a large enough effect in the repeat runs; an effect the other way counts as inactive or inconclusive;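 further: CHO reporter cells with doxycycline-induced ROR-gamma expression; compound exposure lasted 16 hr before ATP read; on the % scale 0 is the no-effect control and ±100 the full control effect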). The method, boiled down:
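CHO RORE-LUC/TET-ROR line, 1,000 cells/well, 37 C 5% CO2 5 hr; cpd or DMSO + doxycycline induction, 16 hr. CellTiter-Glo, 30 min RT, luminescence = ATP content.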

Assay [20] is described as follows: qHTS assay for small molecule agonists of the antioxidant response element (ARE) signaling pathway measured by Nrf2-dependant transcriptional activity - cell viability counter screen (AID 720653; active means well fitted curve in the direction sought with a large enough effect in the repeat runs; an effect the other way counts as inactive or inconclusive; further: on the % scale 0 is the no-effect control and ±100 the full control effect). As to conditions: ARE-bla HepG2 viability, CellTiter-Glo ATP luminescence, 16 h; max response: stronger effect = lower value. The method, boiled down: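 ARE-bla HepG2 cells treated with compounds for 16 h at 37C; this counter screen measures viability as intracellular ATP by CellTiter-Glo luminescence after 30 min at room temperature.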

Several values for one entry are separate records, joined by “and”; a condition that tells them apart may be missing. Equal entries are not always repeated. Results filed as inconclusive are left out. A number with no mark means an inactive call. Activity calls are given as the source filed them. Unless noted, the call rests on the fitted dose curve; in most records, active means well fitted curve in the direction sought with a large enough effect; inconclusive means small, poorly fitted or top-dose-only effect, or another doubt; inactive means no such curve, though single readings can be large; an effect the other way counts as inactive or inconclusive.

Nuclear receptor ROR-gamma (Homo sapiens), sequence (P51449 whole entry, looked up): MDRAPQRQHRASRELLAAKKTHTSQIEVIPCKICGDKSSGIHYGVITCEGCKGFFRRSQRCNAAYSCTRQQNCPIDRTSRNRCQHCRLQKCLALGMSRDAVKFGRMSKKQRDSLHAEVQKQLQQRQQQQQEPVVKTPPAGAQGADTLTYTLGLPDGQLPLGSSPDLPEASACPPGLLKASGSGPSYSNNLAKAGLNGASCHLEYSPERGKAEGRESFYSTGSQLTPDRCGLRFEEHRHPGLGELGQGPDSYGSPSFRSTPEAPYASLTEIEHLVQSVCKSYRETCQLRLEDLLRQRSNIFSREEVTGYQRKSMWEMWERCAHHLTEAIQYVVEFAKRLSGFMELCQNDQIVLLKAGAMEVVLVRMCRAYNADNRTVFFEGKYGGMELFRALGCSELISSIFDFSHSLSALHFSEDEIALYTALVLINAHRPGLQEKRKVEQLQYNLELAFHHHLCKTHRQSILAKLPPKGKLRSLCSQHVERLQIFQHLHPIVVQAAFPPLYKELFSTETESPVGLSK
Voltage-gated inwardly rectifying potassium channel KCNH2 (Homo sapiens), sequence (Q12809 whole entry, looked up): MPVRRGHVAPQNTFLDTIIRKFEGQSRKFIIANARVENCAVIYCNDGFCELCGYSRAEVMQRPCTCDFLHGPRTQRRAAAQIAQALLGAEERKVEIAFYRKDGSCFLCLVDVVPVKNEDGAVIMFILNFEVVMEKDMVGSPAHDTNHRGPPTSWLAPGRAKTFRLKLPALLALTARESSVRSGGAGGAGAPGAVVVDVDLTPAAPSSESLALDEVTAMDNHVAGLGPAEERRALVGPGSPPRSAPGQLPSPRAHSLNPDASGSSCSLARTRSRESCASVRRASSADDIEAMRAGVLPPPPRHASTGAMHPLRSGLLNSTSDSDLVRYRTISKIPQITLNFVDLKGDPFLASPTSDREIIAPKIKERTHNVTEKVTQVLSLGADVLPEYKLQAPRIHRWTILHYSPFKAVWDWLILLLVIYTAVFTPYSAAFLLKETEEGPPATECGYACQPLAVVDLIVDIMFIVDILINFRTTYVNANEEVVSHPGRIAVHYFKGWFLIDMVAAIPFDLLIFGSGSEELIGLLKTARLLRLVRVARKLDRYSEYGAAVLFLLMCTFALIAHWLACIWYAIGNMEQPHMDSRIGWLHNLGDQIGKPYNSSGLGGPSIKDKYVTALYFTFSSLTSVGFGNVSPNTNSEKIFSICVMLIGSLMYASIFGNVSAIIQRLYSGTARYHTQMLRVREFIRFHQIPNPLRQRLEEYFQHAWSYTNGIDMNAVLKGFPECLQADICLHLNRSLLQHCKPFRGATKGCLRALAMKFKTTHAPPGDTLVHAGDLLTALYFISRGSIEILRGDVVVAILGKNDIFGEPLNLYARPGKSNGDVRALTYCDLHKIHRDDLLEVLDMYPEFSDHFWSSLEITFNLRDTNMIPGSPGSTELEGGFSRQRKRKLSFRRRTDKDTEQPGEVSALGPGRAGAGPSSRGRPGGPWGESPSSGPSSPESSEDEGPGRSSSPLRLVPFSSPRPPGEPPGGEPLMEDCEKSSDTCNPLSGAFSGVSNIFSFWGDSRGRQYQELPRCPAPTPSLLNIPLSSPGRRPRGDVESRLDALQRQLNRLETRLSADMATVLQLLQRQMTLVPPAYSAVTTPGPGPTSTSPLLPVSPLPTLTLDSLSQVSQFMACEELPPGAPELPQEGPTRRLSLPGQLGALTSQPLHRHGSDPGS
Vitamin D3 receptor (Homo sapiens), sequence (P11473 whole entry, looked up): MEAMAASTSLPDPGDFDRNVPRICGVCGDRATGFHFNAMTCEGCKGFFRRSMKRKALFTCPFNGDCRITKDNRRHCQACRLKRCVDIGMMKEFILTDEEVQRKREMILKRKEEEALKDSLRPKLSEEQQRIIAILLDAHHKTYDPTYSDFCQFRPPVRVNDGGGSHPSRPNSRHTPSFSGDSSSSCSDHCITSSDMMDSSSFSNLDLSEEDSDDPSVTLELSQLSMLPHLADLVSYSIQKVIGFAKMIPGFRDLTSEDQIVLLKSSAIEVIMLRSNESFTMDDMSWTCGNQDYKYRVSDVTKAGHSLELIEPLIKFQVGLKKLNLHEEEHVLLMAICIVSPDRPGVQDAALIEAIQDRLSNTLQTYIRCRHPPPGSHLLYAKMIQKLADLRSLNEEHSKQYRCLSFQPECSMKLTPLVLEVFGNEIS
Thyroid hormone receptor beta (Homo sapiens), sequence (P10828 whole entry, looked up): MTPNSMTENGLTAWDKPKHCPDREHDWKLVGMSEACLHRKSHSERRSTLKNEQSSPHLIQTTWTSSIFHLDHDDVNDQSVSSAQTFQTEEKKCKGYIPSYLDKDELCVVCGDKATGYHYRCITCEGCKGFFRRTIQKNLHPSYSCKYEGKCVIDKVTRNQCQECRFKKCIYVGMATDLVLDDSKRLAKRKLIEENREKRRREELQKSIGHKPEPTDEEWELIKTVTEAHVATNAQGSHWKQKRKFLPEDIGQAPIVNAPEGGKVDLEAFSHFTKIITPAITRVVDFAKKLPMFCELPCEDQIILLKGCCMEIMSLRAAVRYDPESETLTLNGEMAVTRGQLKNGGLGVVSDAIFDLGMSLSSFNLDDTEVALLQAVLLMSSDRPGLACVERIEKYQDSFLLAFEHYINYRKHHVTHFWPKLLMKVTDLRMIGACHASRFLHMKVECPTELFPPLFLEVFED

In the case of `O=Cc1ccc(Cl)c(Cl)c1`, the Potency entry in assay [1], in assay [2], in [3], in assay [4], in [5] and in assay [6] was “inactive” in each case. In addition, the Potency result in assay [7], in assay [8], in [9], in assay [10], in assay [11] and in assay [12] was “inactive” throughout. Besides, the Potency entry in assay [13], in assay [16], in assay [17], in assay [18] and in [19] was “inactive” in each case. Also, the result in assay [14] and in assay [15] was inactive. The max response in assay [20] is 7.11%.
Turning to `ClC1=C(Cl)C(Cl)(Cl)C(Cl)=C1Cl`, the activity change, negative = cytotoxicity in assay [1] was -125% (active). Further, the Potency result in [2], in [13] and in [17] was “inactive” in each case. Moreover, the call in assay [14] and in assay [15] was inactive.
On to `c1ccc2c(c1)-c1cccc3c1c-2cc1ccccc13`, for which the Potency entry in [2], in assay [3], in assay [4], in assay [5], in [6] and in [7] was “inactive” throughout. The Potency entry in assay [8], in assay [9], in assay [10], in assay [11], in assay [12] and in assay [16] was “inactive” each time. Further, in assay [17], the Potency result is “inactive”. Also, the max response in assay [20] was -12.4% and -4.83%.
Turning to `CNc1ccc(O)cc1`, the Potency is 25.1 µM (active) in assay [1]; 10 µM (active) in [3]; 12.6 µM (active) in assay [4]; 3.16 µM (active) in [5]; 3.98 µM (active) in assay [6]; 7.94 µM (active) in assay [7]. The Potency was 5.01 µM (active) in assay [8]; 3.98 µM (active) in assay [9]; 3.16 µM (active) in assay [10]; 2.51 µM (active) in [11]; 7.94 µM (active) in assay [12]. The compound was called inactive in assay [14] and in assay [15]. Further, the Potency result in assay [16] is “inactive”. The max response in assay [20] was -24.5%.
On to `O=[N+]([O-])c1cc([N+](=O)[O-])c2ccc(S(=O)(=O)O)cc2c1O`, for which the Potency entry in assay [1], in assay [2], in [3], in assay [4], in [5] and in assay [6] was “inactive” throughout. In addition, the Potency entry in [7], in assay [8], in assay [9], in [10], in assay [11] and in [12] was “inactive” in each case. Further, the Potency entry in [17] and in [19] was “inactive” throughout. Further, the max response in assay [20] is 17.2%.
In the case of `CN1[C@H]2CC(OC(=O)[C@H](CO)c3ccccc3)C[C@H]1[C@H]1O[C@H]12` (some centres undefined), the Potency result in [1], in assay [2], in [3], in assay [4], in assay [5] and in assay [6] was “inactive” each time. Moreover, the Potency entry in assay [7], in assay [8], in [9], in [10], in assay [11] and in assay [12] was “inactive” each time. Further, the Potency entry in assay [13], in assay [17], in assay [18] and in assay [19] was “inactive” throughout. For the same compound, the call in assay [14] and in assay [15] was inactive. In [20], the max response was 0.433% and 4.93%.
As for `Cc1cccc(O)c1C`, the Potency result in assay [1], in assay [2], in [3], in assay [4], in assay [5] and in [6] was “inactive” in each case. The Potency result in assay [7], in assay [8], in [9], in assay [10], in assay [11] and in assay [12] was “inactive” in each case. Also, the Potency result in assay [13], in [16], in assay [17], in assay [18] and in assay [19] was “inactive” throughout. Moreover, the outcome in [14] and in [15] was inactive. Also, the max response in [20] is -1.51%.
